Screening data: PubChem BioAssay, National Center for Advancing Translational Sciences (NCATS)
Rows were chosen to be rich in hits. Some 1.1% of all compounds tested hit in one or more screens of this group.
Giardia FBPA inh = blocks Giardia fructose-bisphosphate aldolase activity; Potency, µM (highest dose often 59.6 µM), inactives show top-dose activity, negative = inhibition, hits mostly inhibitors; purified Giardia FBPA; 290,000 compounds, 0.71% hits; AID 2451; further: potency means the concentration at half of the fitted maximal effect; on the % scale 0 is the no-effect control and ±100 the full control effect; nearly all actives have a fitted effect of over 55% in size
Target sequence (A8B2U2 whole entry, looked up): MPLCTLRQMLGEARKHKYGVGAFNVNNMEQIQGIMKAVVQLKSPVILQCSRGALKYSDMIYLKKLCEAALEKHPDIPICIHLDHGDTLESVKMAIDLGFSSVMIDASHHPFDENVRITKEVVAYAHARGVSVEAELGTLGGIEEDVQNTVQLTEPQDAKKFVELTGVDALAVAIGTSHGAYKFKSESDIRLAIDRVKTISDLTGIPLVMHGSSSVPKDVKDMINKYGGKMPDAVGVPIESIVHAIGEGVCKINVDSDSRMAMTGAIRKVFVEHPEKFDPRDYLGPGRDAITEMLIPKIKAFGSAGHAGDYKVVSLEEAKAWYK
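40 nM FBPA preincubated 10 min at RT with compound (up to 57.5 uM final), then substrate plus GAPDH/TPI/NAD/arsenate coupling and diaphorase/resazurin added. Fluorescence read after 20 min at RT, 525/598 nm.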
AmpC no deterg = AmpC beta-lactamase inhibition without detergent | AmpC nitrocefin hydrolysis, absorbance 480 nm, 0.0001% Triton | P00811 | 330,000 compounds, 0.52% hits | Potency, µM (titrated, usually from 57.1 µM), for the others: at the top dose activity change, negative = inhibition, actives largely listed as inhibitors;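 further: potency means the concentration at half of the fitted maximal effect; plate controls were no compound for no effect and no enzyme for full effect; nearly all actives have a fitted effect of over 20% in size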
Target sequence (P00811 whole entry, looked up): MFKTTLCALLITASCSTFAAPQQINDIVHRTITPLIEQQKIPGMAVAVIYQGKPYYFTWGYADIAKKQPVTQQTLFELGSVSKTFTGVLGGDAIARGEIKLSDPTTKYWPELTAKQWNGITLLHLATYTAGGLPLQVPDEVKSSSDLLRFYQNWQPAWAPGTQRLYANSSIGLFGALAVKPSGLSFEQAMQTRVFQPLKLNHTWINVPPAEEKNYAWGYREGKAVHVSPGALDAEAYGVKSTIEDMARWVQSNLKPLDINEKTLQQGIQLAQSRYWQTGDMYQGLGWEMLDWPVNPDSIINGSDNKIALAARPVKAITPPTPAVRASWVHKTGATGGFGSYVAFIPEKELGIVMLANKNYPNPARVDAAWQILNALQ
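20 mM phosphate pH 7.0 + 0.01% (detergent screen) or 0.0001% Triton X-100; 5.3 nM AmpC reagent; cpd preinc 15 min RT; nitrocefin (800 uM stock) to start; A480 q20 s × 4 min; Activity was normalised to no-enzyme and no-compound control wells.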
AmpC detergent = blocks E. coli AmpC beta-lactamase in detergent assay | P00811 | AmpC hydrolysis of nitrocefin, absorbance 480 nm, 0.01% Triton | Potency, µM (titrated, usually from 114 µM), for inactives: at the highest dose activity change, negative = inhibition, hits mostly inhibitors | 370,000 compounds, 0.041% hits | AID 485294;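 further: potency means the concentration at half of the fitted maximal effect; 0% = no-compound wells and -100% = no-enzyme wells; nearly all actives have a fitted effect of over 25% in size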
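20 mM phosphate pH 7.0 + 0.01% (detergent screen) or 0.0001% Triton X-100; 5.3 nM AmpC reagent; cpd preinc 15 min RT; nitrocefin (800 uM stock) to start; A480 q20 s × 4 min; Activity was normalised to no-enzyme and no-compound control wells.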
SARS PLpro yeast-1 = SARS-CoV PLP inhibition in yeast. S. cerevisiae expressing SARS-CoV PLpro, growth rescue. Potency, µM (titrated, usually from 32.9 µM), without a hit: at the highest dose activity, positive = growth rescue, hits mostly activators. 330,000 compounds, 0.19% hits; calls by dose curve; further: potency means the concentration at half of the fitted maximal effect; 0% is about no effect; nearly all actives have a fitted effect of over 55% in size
SARS PLpro yeast-2 = Inhibits SARS-CoV PLP in yeast, hit validation; shares compounds with SARS PLpro yeast-1; yeast expressing SARS-CoV PLpro, growth phenotype rescue; calls only; 1,000 compounds, 19% hits; AID 652038; call rule not given here
* = called active by the depositor; i = inactive; ? = inconclusive; . = not tested or not shown; + = active, no number; ! = not active in a repeat; [ ] = another dose, or the depositor's remark. Unless noted, the call rests on the fitted dose curve; in most records, active means well fitted curve in the direction sought with a large enough effect; inconclusive means small, poorly fitted or top-dose-only effect, or another doubt; inactive means no such curve, though single readings can be large; an effect the other way counts as inactive or inconclusive.

SMILES | Giardia FBPA inh | AmpC no deterg | AmpC detergent | SARS PLpro yeast-1 | SARS PLpro yeast-2
Cc1cc(NS(=O)(=O)c2ccc(NC(=O)c3ccccc3C)cc2)no1 | -2% | -6% | -9% | 1% | .
CCOc1ccc(C(=O)CC(=O)C(=O)NCCc2ccc(OC)c(OC)c2)cc1 | -19% | 28% | 2% | 20µM* | ?
COCCCNC(=O)COc1ccc(Cl)c(C)c1 | 3% | 1% | -7% | -1% | .
Cc1sc2c(c1C)c(=O)n(-c1cccc(C(F)(F)F)c1)c(=O)n2Cc1ccc(F)cc1 | . | . | 0% | . | .
CC(=O)Nc1ccc(NC(=O)C(C)OC(=O)c2c(NC(C)=O)sc(C)c2C)cc1 (configuration not stated) | . | -29% | -3% | ? | i
CNC[C@@H]1Oc2ccc(NC(=O)Nc3c(C)noc3C)cc2CC(=O)N([C@H](C)CO)C[C@H]1C | . | -3% | . | 11µM* | i
O=S(=O)(O)c1cc(O)ccc1O | 0%[21.7 µM] | -20% | 3% | -5% | .
CCOc1cc(C(=O)Nn2cnnc2)cc(OCC)c1OCC | 4% | -13%[11.4 µM] | -14% | 0% | .
S=C(NNc1ccc2ccccc2c1)NC1CCCCC1 | -12% | ? | -6% | . | ?
CCOC(=O)c1c(-c2ccc(C)cc2)csc1NC(=O)c1cc(=O)c2cc(C)cc(C)c2o1 | . | . | 6% | . | .
Cc1[nH]c(=S)sc1Cc1ccc(F)cc1 | 6% | -31% | -10% | 10µM* | i
CC(CNC(=O)Cn1cnc2c(NCc3ccccc3)ncnc21)c1ccccc1 (configuration not stated) | . | -16% | . | 14µM* | +
CCN1C(=NCc2ccccc2)N[C@@H](c2ccccc2)[C@H](C(=O)OC)[C@H]1C | -16% | -14% | ? | ? | i
Cc1cc([N+](=O)[O-])nn1CC(=O)N1CCCc2ccccc21 | -7% | -12% | -5% | 16µM* | i
Cc1cccc2cc(COC(=O)c3cccs3)c(=O)[nH]c12 | 1% | -7% | -4% | 3.2µM* | i
COc1ccc(-c2nn(-c3ccccc3)cc2/C=N/NC(=S)NC(C)C)cc1OC | -6% | -31% | -12% | 7.1µM* | +
Cc1cccc(OCCNc2cc(N3CCN(CCO)CC3)ccc2[N+](=O)[O-])c1 | -20% | 136% | -3% | 13µM* | i
Cn1c2cc(C#N)sc2c2cnn(Cc3ccc(F)cc3)c(=O)c21 | . | -23% | ? | 5.6µM*! | i
CN(C)c1nc(N)nc(-c2nc3ccccc3s2)n1 | 9% | 0% | -1% | 1% | .
O=C(NC(=S)Nc1ccccn1)c1ccco1 | ? | -14% | ? | 3.2µM* | i
COc1ccc(/C=C2\CN(Cc3ccccc3)C/C(=C\c3ccc(OC)cc3OC)C2=O)c(OC)c1 | -6% | -3% | 2% | 4% | .
Cc1cc(/C=C(\C#N)C(=O)NC2CCCCCC2)c(C)[nH]1 | 6% | -40% | ? | 13µM* | i
CCN(CC)c1ccc(/C=N/NC(=O)Cc2cccs2)c(O)c1 | -14% | -24% | -7% | 5µM* | i
CCCCc1nc2c(c3c1C[C@H](C)OC3)CN(C(=O)Nc1ccc(OC)cc1)CC2 | 1%[12.9 µM] | . | . | . | .
O=C(O)CSc1nnc(COc2ccccc2)n1-c1ccccc1 | 11% | -8% | -18% | 1% | .
SMILES | Giardia FBPA inh | AmpC no deterg | AmpC detergent | SARS PLpro yeast-1 | SARS PLpro yeast-2
C[C@@H]1C[C@H]2[C@@H]3CCC4=CC(=O)C=C[C@]4(C)[C@@]3(F)[C@@H](O)C[C@]2(C)[C@H]1C(=O)CO | -9% | 22% | 0% | 10µM* | i
COc1cccc(CN(C)C(=O)CC2C(=O)NCCN2C2Cc3ccccc3C2)c1 (configuration not stated) | . | 105% | -5% | . | i
CCCN1CCN(C(=O)c2noc3c2COc2ccc(C)cc2-3)CC1 | -9% | 103% | -15% | ? | i
Cc1ccc2[nH]c(=O)c(C3C(C#N)=C(N)Oc4c3ccc3cccnc43)cc2c1 (configuration not stated) | 26% | -19% | 2% | 13µM* | +
O=P1(O)OP(=O)(O)OP(=O)(O)O1.[Al] | 3% | . | . | . | .
COc1ccc(-c2cc(N3C(=O)Nc4ccccc4N3O)n[nH]2)cc1 | 5% | 3% | 1% | 11µM* | i
C(=C\c1ccccc1)/CNn1cnnc1 | 5% | -14% | 3% | ? | i
COc1ccc(/C=N/NC(N)=S)cc1OC(=O)c1ccccc1 | -2% | -51% | -7% | 11µM* | i
COC(=O)N1C2=C(c3ccccc3[C@@H]1CC(=O)Nc1ccc3ccc4cccc5ccc1c3c45)[C@@H]1C(=O)N(c3ccccc3)C(=O)[C@@H]1[C@H](C)C2 | 4%[12.9 µM] | . | . | . | .
COc1ccc2nc(SCC(=O)Nc3c(C)cccc3C)[nH]c2c1 | -3% | -10% | -2% | 4% | .
COc1ccc(-n2c(-c3ccccc3F)nc3c(cnn3-c3ccc(C)cc3)c2=O)cc1 | . | . | -1% | . | .
C#C[C@]1(O)CC[C@H]2[C@H]3CCc4cc(O)ccc4[C@@H]3CC[C@@]21C | -4% | . | . | . | .
C/C(=N\NC(=S)NC1CCCCC1)c1ccccc1 | 2% | 0% | 11% | 7.9µM* | +
O=C(NCc1ccccc1Br)c1cnc2sc(N3CCCCCC3)nn2c1=O | . | . | 11% | . | .
COc1ccc(/C=C(\C#N)C(=O)OCC(=O)NCc2ccc(Cl)cc2)cc1 | -1% | -29% | -1% | ? | i
Cc1ccc(Nc2nc(NCCCN3CCOCC3)nc(N)c2[N+](=O)[O-])cc1 | 8% | -17% | -19% | ? | i
CCn1nc(-c2ccccc2)c(-c2ccccc2)c(C(=O)Nc2ccccc2C(N)=O)c1=O | . | . | 7% | . | .
CCCCNC(=O)C1c2ccccc2Oc2ccccc21 | 3% | -2% | -8% | 0% | .
O=C(O)CCC1CCCC1 | 4% | . | . | . | .
CCn1c(SCC(=O)NC2CCCCC2)nnc1-c1ccccn1 | . | -4% | -2% | 3.5µM* | i
CC1(C)C(=O)C2(CCCCC2)C(=O)OC1c1cccn1-c1ccc([N+](=O)[O-])cc1 (configuration not stated) | 3% | -3% | ? | ? | ?
CS(=O)(=O)c1ccc(C(=O)Nc2cccc(-c3nc4ccccc4[nH]3)c2)cc1 | 2% | -41% | -11% | 11% | .
CCC(C(=O)Nc1nccs1)c1ccccc1 (configuration not stated) | 1% | -19% | -14% | 3% | .
CN1CCN(C(=O)Cn2c(-c3cccs3)cc3ccccc32)CC1 | . | . | 0% | . | .
COc1ccc(NC(=O)CC2C(=O)N(c3ccc(C)cc3)C(=O)N2CCc2ccccc2)cc1 (configuration not stated) | . | . | 3% | . | .
